# Reference: PubChem BioAssay
# Active and inactive are the calls of the source.
# Key:
# Albumin (Bos taurus) = Albumin (Bos taurus) (UniProt P02769); assay: compounds binding labelled BSA control protein – biochemical, small-molecule microarray, Alexa647 label, 635/667 nm fluorescence, artefact control for SMM control protein annotation, profiling panel (AID 1118); conditions: BSA-A647 binding, fluorescence 635 nm, higher = more signal;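 also: score merges 667 nm emission intensity and signal-to-noise per printed compound spot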
# Albumin (Bos taurus), sequence (P02769 whole entry, looked up): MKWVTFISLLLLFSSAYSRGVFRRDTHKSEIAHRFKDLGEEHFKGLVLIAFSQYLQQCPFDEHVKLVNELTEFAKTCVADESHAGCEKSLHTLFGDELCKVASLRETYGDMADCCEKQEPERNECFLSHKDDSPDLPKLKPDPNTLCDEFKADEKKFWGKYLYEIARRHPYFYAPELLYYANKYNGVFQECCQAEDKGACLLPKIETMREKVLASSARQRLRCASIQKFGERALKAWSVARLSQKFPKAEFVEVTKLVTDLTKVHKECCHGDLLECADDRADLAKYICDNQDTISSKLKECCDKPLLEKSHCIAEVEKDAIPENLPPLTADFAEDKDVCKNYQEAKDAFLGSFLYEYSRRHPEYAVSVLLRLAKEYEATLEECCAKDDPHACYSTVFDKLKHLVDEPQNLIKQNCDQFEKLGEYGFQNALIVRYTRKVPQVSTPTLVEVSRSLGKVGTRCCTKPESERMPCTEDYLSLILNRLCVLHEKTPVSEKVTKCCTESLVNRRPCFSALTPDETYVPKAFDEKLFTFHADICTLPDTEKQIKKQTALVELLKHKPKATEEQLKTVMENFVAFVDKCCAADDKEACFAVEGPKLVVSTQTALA
# [1] = probe aXIP binding to arrayed compounds – biochemical, NeuroSMM set, 635/667 nm fluorescence, primary screen (AID 1119); conditions: small-molecule microarray, higher = more signal, called active from +8 up or from −8 down;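 also: probe is the protein aXip251-270 applied at 1 µg/mL to compound-printed slides; binding of probe to printed compounds measured as 667 nm fluorescence plus signal to noise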
# [2] = probe aNOTCH3 binding on compound microarray – biochemical, small-molecule microarray, 635/667 nm fluorescence, primary screen (AID 1120); conditions: higher = more signal;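 also: probe is a biotin-tagged antibody raised against NOTCH3 rather than NOTCH3 protein; score merges spot fluorescence near 667 nm with spot signal to noise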
# [3] = probe aNOTCH2 binding on compound microarray – biochemical, small-molecule microarray, 635/667 nm fluorescence, primary screen (AID 1121); conditions: higher = more signal;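 also: score merges feature fluorescence read at 667 nm with its signal to noise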
# [4] = biological target: Carbonic anhydrase 2 (Homo sapiens) (UniProt P00918); assay: compounds binding carbonic anhydrase 2 – biochemical, small-molecule microarray, Alexa647-labelled CAII, profiling panel (AID 1122); conditions: CAII-A647 binding fluorescence, higher = more signal
# [5] = COS7 lysate on small-molecule microarray, probe aHis, 635 nm (AID 1123); conditions: COS7 cell lysate, fluorescence, higher = more signal;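 also: z-score combines 667nm fluorescence intensity with signal-to-noise per printed compound spot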
# [6] = probe aLAP1 signal on lysate-treated microarray – cell lysate, small-molecule microarray, COS7 lysate, primary screen (AID 1124); conditions: probe aLAP1, fluorescence, higher = more signal;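 also: lysate comes from COS7 cells expressing LAP1 and is applied at 0.3 µg/mL; score merges spot fluorescence near 667 nm with signal-to-noise over triplicate slides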
# Sam68 (KHDRBS1) = assay: compounds binding KHDRBS1 protein – biochemical, small-molecule microarray, 635 nm fluorescence, primary screen (AID 1125); conditions: higher = more signal;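 also: score merges 667 nm channel intensity with signal to noise over triplicate slides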
# [7] = tested on: Chordin-like protein 2 (CHRDL2); assay: compounds binding chordin-like 2 – biochemical, small-molecule microarray, 635 nm fluorescence, primary screen (AID 1126); conditions: fluorescence 635 nm, higher = more signal;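 also: printed compound slides probed with Chrdl2 protein at 4 µg/mL for 1 h at 4 C; score merges 667 nm emission intensity with signal to noise over three replicate slides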
# [8] = biological target: Concanavalin-A (Canavalia ensiformis) (UniProt P02866); assay: compounds binding concanavalin A lectin – biochemical, small-molecule microarray, Alexa647 label, 635 nm, artefact control for SMM control protein annotation, primary screen (AID 1127); conditions: ConA-A647 binding fluorescence, higher = more signal;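 also: z combines 667 nm emission intensity with signal-to-noise across three replicate slides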
# Concanavalin-A (Canavalia ensiformis), sequence (P02866 whole entry, looked up): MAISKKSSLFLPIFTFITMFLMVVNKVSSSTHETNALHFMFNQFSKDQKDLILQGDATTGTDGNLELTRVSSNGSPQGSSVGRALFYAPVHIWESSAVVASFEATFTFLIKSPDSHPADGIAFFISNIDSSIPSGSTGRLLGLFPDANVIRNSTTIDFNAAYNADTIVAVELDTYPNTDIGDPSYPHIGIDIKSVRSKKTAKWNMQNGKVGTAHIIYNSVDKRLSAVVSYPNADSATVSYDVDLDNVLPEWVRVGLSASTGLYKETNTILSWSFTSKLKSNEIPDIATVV
smiles,measurement,setting,value
COC(=O)[C@@]1(Cc2ccc(F)cc2)[C@H]2c3cc(C(=O)N(C)C)n(Cc4ccccn4)c3C[C@H]2CN1C(=O)c1ccccc1,composite z-score,Albumin (Bos taurus),0.979
same,composite Z-score,[1],-0.91 (inactive)
same,composite z-score,[2],1.15
same,composite z-score,[3],-0.168
same,composite z-score,[4],0.908
same,composite z-score,[5],2.46
same,composite z-score,[6],1.08
same,composite z-score,Sam68 (KHDRBS1),1.19
same,composite z-score,[7],-0.552
same,composite z-score,[8],0.481
COC(=O)c1c2oc(c1C(=O)OC)C(=O)N[C@H](Cc1ccccc1)Cn1nncc1C1(CCCCC1)NC(=O)N[C@H](CO)CC2,composite z-score,Albumin (Bos taurus),-0.399
same,composite Z-score,[1],0.699 (inactive)
same,composite z-score,[2],-0.143
same,composite z-score,[3],-0.192
same,composite z-score,[4],0.163
same,composite z-score,[5],0.388
same,composite z-score,[6],-0.0073
same,composite z-score,Sam68 (KHDRBS1),0.702
same,composite z-score,[7],0.419
same,composite z-score,[8],0.0053
C=CCN1C(=O)[C@@]2(O[C@@H](CCO)[C@H]([Si](C)(C)c3ccc(OC)cc3)[C@H]2C)c2cc(N3C(=O)COc4ccccc43)ccc21,composite z-score,Albumin (Bos taurus),0.277
same,composite Z-score,[1],0.69 (inactive)
same,composite z-score,[2],-0.141
same,composite z-score,[3],-0.14
same,composite z-score,[4],0.277
same,composite z-score,[5],1.4
same,composite z-score,[6],0.0661
same,composite z-score,Sam68 (KHDRBS1),1.29
same,composite z-score,[7],-0.317
same,composite z-score,[8],0.973
COC(=O)C(CC#Cc1ccc2c(c1)[C@]1(C(=O)N2)[C@H](C(=O)N2CCCCCCC2)[C@H]2C(=O)O[C@H](c3ccccc3)[C@H](c3ccccc3)N2[C@@H]1c1ccccc1OCCO)C(=O)OC,composite z-score,Albumin (Bos taurus),0.678
same,composite Z-score,[1],10.6 (active)
same,composite z-score,[2],2.26
same,composite z-score,[3],1.16
same,composite z-score,[4],1.08
same,composite z-score,[5],5.41
same,composite z-score,[6],1.58
same,composite z-score,Sam68 (KHDRBS1),1.32
same,composite z-score,[7],1.68
same,composite z-score,[8],0.916
C=CCN1Cc2ccccc2C[C@@]2(COC(c3ccc(OCCCO)cc3)=N2)C1=O,composite z-score,Albumin (Bos taurus),-0.476
same,composite Z-score,[1],0.0425 (inactive)
same,composite z-score,[2],0.0596
same,composite z-score,[3],0.0965
same,composite z-score,[4],0.598
same,composite z-score,[5],2.14
same,composite z-score,[6],0.547
same,composite z-score,Sam68 (KHDRBS1),0.811
same,composite z-score,[7],1.12
same,composite z-score,[8],0.85
NC(=O)NCC#Cc1ccc2c(c1)[C@]1(C(=O)N2)[C@H](c2ccc(O)cc2)N2[C@H](c3ccccc3)[C@H](c3ccccc3)OC(=O)[C@H]2[C@@H]1C(=O)N1CCN(c2ncccn2)CC1,composite z-score,Albumin (Bos taurus),0.317
same,composite Z-score,[1],1.24 (inactive)
same,composite z-score,[2],0.191
same,composite z-score,[3],-0.0048
same,composite z-score,[4],0.396
same,composite z-score,[5],1.64
same,composite z-score,[6],0.32
same,composite z-score,Sam68 (KHDRBS1),-0.0586
same,composite z-score,[7],-0.165
same,composite z-score,[8],0.377
CC1CC/C=C\[C@H]2OC34C=CCN(Cn5nnc6ccccc65)C(=O)[C@H]3N(CCCO)C(=O)[C@@H]4C2C(=O)O1 (stereo not given in full),composite z-score,Albumin (Bos taurus),0.757
same,composite Z-score,[1],0.372 (inactive)
same,composite z-score,[2],-0.272
same,composite z-score,[3],-0.115
same,composite z-score,[4],0.926
same,composite z-score,[5],0.016
same,composite z-score,[6],1.2
same,composite z-score,Sam68 (KHDRBS1),-0.119
same,composite z-score,[7],-1.33
same,composite z-score,[8],-0.668
O=C1C2C=CC(C(O)c3cccc4ccccc34)N(n3cnnc3)C2C(=O)N1Cc1ccccc1 (stereo not given),composite z-score,Albumin (Bos taurus),-0.0146
same,composite Z-score,[1],-0.415 (inactive)
same,composite z-score,[2],1.28
same,composite z-score,[3],0.747
same,composite z-score,[4],0.754
same,composite z-score,[5],0.434
same,composite z-score,[6],0.544
same,composite z-score,Sam68 (KHDRBS1),-0.131
same,composite z-score,[7],0.166
same,composite z-score,[8],0.0912
CC1(C)C(=O)C(c2ccccc2)=C2CN3C(=O)N(CCc4ccccc4)C(=O)C3(Cc3ccccc3)C=C21 (stereo not given),composite z-score,Albumin (Bos taurus),0.775
same,composite Z-score,[1],0.274 (inactive)
same,composite z-score,[2],0.351
same,composite z-score,[3],0.121
same,composite z-score,[4],0.644
same,composite z-score,[5],1.16
same,composite z-score,[6],-0.0857
same,composite z-score,Sam68 (KHDRBS1),0.516
same,composite z-score,[7],-0.888
same,composite z-score,[8],0.444
O=C1C2C=CC(C(O)C3CC=CCC3)N(n3cnnc3)C2C(=O)N1Cc1ccccc1 (stereo not given),composite z-score,Albumin (Bos taurus),-0.952
same,composite Z-score,[1],0.241 (inactive)
same,composite z-score,[2],-0.213
same,composite z-score,[3],-0.202
same,composite z-score,[4],0.903
same,composite z-score,[5],0.233
same,composite z-score,[6],1.34
same,composite z-score,Sam68 (KHDRBS1),0.185
same,composite z-score,[7],-1.69
same,composite z-score,[8],-0.137
COc1ccccc1CN1C(=O)c2ccccc2[C@](Cc2ccccc2I)(C(=O)NC2CC2)[C@@H]1c1ccc(CO)cc1,composite z-score,Albumin (Bos taurus),0.0506
same,composite Z-score,[1],0.0161 (inactive)
same,composite z-score,[2],-0.0208
same,composite z-score,[3],-0.0878
same,composite z-score,[4],0.548
same,composite z-score,[5],2.11
same,composite z-score,[6],0.524
same,composite z-score,Sam68 (KHDRBS1),1.32
same,composite z-score,[7],0.245
same,composite z-score,[8],1.14
CN1C(=O)C2C(C1=O)C1C=C(c3ccc(CO)cc3)C2C(C2CC2)N1Cc1cc2c(cc1Br)OCO2 (stereo not given),composite z-score,Albumin (Bos taurus),1.03
same,composite Z-score,[1],1.55 (inactive)
same,composite z-score,[2],0.211
same,composite z-score,[3],0.109
same,composite z-score,[4],0.786
same,composite z-score,[5],3.13
same,composite z-score,[6],0.863
same,composite z-score,Sam68 (KHDRBS1),1.3
same,composite z-score,[7],0.258
same,composite z-score,[8],1.16
COc1ccc([Si](C)(C)[C@H]2[C@H](CC(=O)N3CCC[C@H]3CO)O[C@@]3(C(=O)N(c4ccccc4)c4ccccc43)[C@@H]2C)cc1,composite z-score,Albumin (Bos taurus),0.723
same,composite Z-score,[1],-0.352 (inactive)
same,composite z-score,[2],-0.191
same,composite z-score,[3],-0.185
same,composite z-score,[4],0.655
same,composite z-score,[5],-0.0779
same,composite z-score,[6],0.0352
same,composite z-score,Sam68 (KHDRBS1),-0.126
same,composite z-score,[7],0.515
same,composite z-score,[8],0.493
